Most compounds without a hit are left out; they make up all but 1.1% or so of the library.
RPL19A-GFP yeast = RPL19A-GFP expression modulators in yeast, primary screen, cell-based, S. cerevisiae, multiplex flow cytometry, MLPCN | S. cerevisiae RPL19A-GFP strain, 3 h; active compounds read low | percent response vs DMSO, % at 10 µM | actives 0.3% (n = 330,000);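 active = percent response vs DMSO below 50%; inconclusive = fewer than 70 events counted for the yeast strain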;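 also: median channel GFP fluorescence of the barcoded RPL19A-GFP strain; ratio of sample median GFP to plate DMSO average so 100% = DMSO; lower means less RPL19A-GFP as with rapamycin TOR inhibition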
MEP2 TOR yeast = modulators of MEP2-GFP levels in yeast, primary screen, S. cerevisiae, multiplex flow cytometry, MLPCN library. GFP response vs DMSO, % at 10 µM. S. cerevisiae MEP2-GFP strain, 3 h; 100% = DMSO control level. actives 0.51% (n = 330,000);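 active = GFP response versus DMSO above a set limit, roughly screen mean plus 3 SD, cut at about 180% in these data; inconclusive = fewer than 70 cells counted for a yeast strain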;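 also: median GFP fluorescence of the barcode-gated MEP2-GFP cells per well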
VLA-4 inh = inhibition in human VLA-4 binding assay, primary screen, VLA-4 allosteric modulator project, MLPCN library, flow cytometry, VLA-4 expressing cells; ligand binding flow cytometry; inhibition, % (about 7 µM as worked out from the volumes in the protocol); actives 0.2% (n = 330,000); in the data active = inhibition above about 50%
Target sequence (P13612 whole entry, looked up): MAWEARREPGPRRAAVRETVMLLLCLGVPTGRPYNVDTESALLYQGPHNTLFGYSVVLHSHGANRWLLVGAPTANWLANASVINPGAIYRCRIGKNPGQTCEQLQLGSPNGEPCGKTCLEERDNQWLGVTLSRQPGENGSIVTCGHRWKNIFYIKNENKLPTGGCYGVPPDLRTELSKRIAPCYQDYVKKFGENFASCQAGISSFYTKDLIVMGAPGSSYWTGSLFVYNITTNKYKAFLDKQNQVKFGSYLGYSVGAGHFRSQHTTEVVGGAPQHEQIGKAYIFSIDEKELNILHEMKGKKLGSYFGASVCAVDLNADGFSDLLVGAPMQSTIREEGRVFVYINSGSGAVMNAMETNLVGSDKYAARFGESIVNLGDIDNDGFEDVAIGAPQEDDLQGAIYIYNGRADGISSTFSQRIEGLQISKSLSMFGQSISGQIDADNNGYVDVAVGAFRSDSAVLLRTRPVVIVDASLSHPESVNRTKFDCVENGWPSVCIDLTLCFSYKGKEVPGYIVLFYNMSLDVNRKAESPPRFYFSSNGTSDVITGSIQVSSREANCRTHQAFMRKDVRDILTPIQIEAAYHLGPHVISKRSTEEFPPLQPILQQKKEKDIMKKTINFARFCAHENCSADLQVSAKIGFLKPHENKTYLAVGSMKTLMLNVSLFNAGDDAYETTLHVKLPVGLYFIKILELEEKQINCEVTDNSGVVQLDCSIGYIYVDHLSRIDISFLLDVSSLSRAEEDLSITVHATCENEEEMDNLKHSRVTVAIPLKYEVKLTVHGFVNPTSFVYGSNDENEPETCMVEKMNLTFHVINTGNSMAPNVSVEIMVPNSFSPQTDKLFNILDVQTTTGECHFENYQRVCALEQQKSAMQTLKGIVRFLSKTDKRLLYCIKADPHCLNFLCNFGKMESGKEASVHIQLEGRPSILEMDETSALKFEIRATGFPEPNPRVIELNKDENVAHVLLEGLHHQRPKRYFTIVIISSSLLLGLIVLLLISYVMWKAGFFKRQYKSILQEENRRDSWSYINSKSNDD
AGP1 TOR yeast = modulators of AGP1-GFP expression in yeast TOR pathway, primary screen, cell-based, multiplex flow cytometry, S. cerevisiae, MLPCN library; actives 0.02% (n = 320,000); 3 h; GFP as percent of DMSO wells; GFP response vs DMSO, % at 10 µM; AID 2066, 2009;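 active = GFP response relative to DMSO above a set limit, near screen average plus 3 SD, cut at about 150% in these data; inconclusive = fewer than 70 cells counted for the yeast strain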;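 also: median GFP channel fluorescence of the gated AGP1 strain per well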
CIT2-GFP yeast = modulators of CIT2-GFP expression in yeast, primary screen, S. cerevisiae, GFP fusion, multiplex flow cytometry, MLPCN library; S. cerevisiae CIT2-GFP strain, 3 h; 100 means same as DMSO wells; actives 0.065% (n = 320,000); GFP response vs DMSO, % at 10 µM;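 active = GFP response relative to DMSO above a set limit, near the screen mean plus 3 SD, cut at about 150% in these data; inconclusive = Fewer than 70 cells measured for a yeast strain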;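 also: ratio of well median GFP fluorescence to mean of DMSO wells on the plate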
LAP4-GFP MLPCN = modulators of LAP4-GFP expression in yeast, primary screen, S. cerevisiae, multiplex flow cytometry, MLPCN library | 3 h; median GFP as percent of DMSO wells | GFP response vs DMSO, % at 10 µM | actives 0.34% (n = 320,000);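 active = GFP response vs DMSO above a set limit, about the screen mean plus 3 SD, cut at about 150% in these data; inconclusive = under 70 cell events counted for the yeast strain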
* marks the source's active call; other numbers are inactive results; i = inactive; u = inconclusive; x = no result shown; + = active, no number; [ ] = remark or other dose.

SMILES | RPL19A-GFP yeast | MEP2 TOR yeast | VLA-4 inh | AGP1 TOR yeast | CIT2-GFP yeast | LAP4-GFP MLPCN
CCC[n+]1c2ccccc2cc2ccccc21 | 83.2 | 139.4 | -2.5 | 15.6 | u | 103.0
COc1ccc2nc(NC(=O)CSc3nc(C)cc(=O)[nH]3)sc2c1 | 105.5 | 101.0 | 3.5 | 102.2 | 90.1 | 103.5
COc1ccc(C2=CC3=C(Br)C(=O)C(C)(OC(=O)c4ccco4)C(=O)C3=CO2)cc1 (configuration not stated) | 46.2*[may fluoresce violet] | 104.1 | -23.2 | 11.4 | u | 106.1
O=C(NC1=NCCS1)c1cccc(Br)c1 | 66.0 | 185.4*[may fluoresce violet] | -7.4 | 16.9 | u | 108.3
O=C(CCC(=O)c1cccs1)NCc1ccccc1Cl | 103.0 | 102.4 | -7.2 | 101.5 | 101.3 | 92.5
COc1ccc(NCc2cccnc2)cc1 | 99.8 | 93.9 | 1.5 | 97.3 | 97.1 | 88.1
CC(NC(=O)COC(=O)c1nc(Cl)ccc1Cl)c1ccccc1 (configuration not stated) | 102.4 | 100.3 | 9.6 | 102.0 | 110.3 | 92.2
COc1ccc(N2CCN(C(=O)c3cc(=O)c4cc(C)c(C)cc4o3)CC2)cc1 | 98.8 | 96.1 | 16.2 | 92.9 | 104.3 | 88.5
CC/C(C)=N/Nc1nc2c(c(=O)[nH]c(=O)n2C)n1CCc1ccccc1 | 52.6 | 242.2*[may fluoresce violet] | 2.9 | u | u | 95.5
Cc1ccc(/C=C2\SC(=S)N(CCC(=O)NNC(=O)c3ccc(O)cc3)C2=O)cc1 | 102.9 | 106.0 | -4.4 | 109.5 | 100.6 | 102.2
COC(=O)c1sc(N)c(C(=O)OC)c1COC(=O)C12CC3CC(CC(O)(C3)C1)C2 | 67.6 | 249.0*[may fluoresce violet] | -4.4 | 11.9 | u | 78.1
CS(=O)(=O)N1CCN(c2ccccc2NC(=O)c2cc3ccccc3o2)CC1 | 24.1*[may fluoresce violet] | 345.3*[may fluoresce violet] | -17.9 | u | u | 87.7
COc1ccccc1-c1ocnc1C(=O)N1CCN(S(=O)(=O)c2ccc(NC(C)=O)cc2)CC1 | 104.0 | 100.3 | 9.4 | 102.4 | 104.8 | 100.2
CCOc1ccc(N2CC(C(=O)Nc3ccncc3)CC2=O)cc1 (configuration not stated) | 103.0 | 105.5 | -2.5 | 109.2 | 108.5 | 98.4
Cc1ccc(P(=O)(CC(=O)O)c2ccc(C)cc2)cc1 | 14.7*[may fluoresce violet] | 355.4*[may fluoresce violet] | 18.6 | u | u | 104.2
O=C(Nc1nccs1)C1CC(=O)N(CCc2ccc(F)cc2)C1 (configuration not stated) | 105.5 | 107.8 | -1.9 | 105.8 | 108.7 | 105.5
O=S(=O)(c1ccc(Cl)cc1)N1CCN(c2ncnc3sccc23)CC1 | 85.1 | 83.4 | -10.3 | 91.3 | 80.8 | 104.8
Cn1cnc([N+](=O)[O-])c1S(=O)(=O)c1cccc(Cl)c1 | 96.1 | 177.1* | 5.4 | 122.7 | 106.0 | 109.8
Fc1ccc(-c2nnc(Cc3ccc(Cl)cc3)o2)cc1 | 85.3 | 84.7 | 1.9 | 82.2 | 73.9 | 189.6*
COC(=O)Cc1ccc(NC(=O)c2ccc(NC(=O)c3ccco3)cc2)cc1 | 97.3 | 100.7 | -3.4 | 102.3 | 105.6 | 105.7
CN1CCN(NC(=O)Nc2cccc(F)c2)CC1 | 85.9 | 95.5 | 6.5 | 92.3 | 106.6 | 90.6
O=C(/C=C/c1ccc(-c2ccccc2[N+](=O)[O-])o1)c1ccc(F)cc1 | 94.3 | 93.8 | 0.3 | 87.7 | 85.2 | 143.5
CCOc1ccc(-c2nnc(-c3ccccc3)o2)cc1 | 29.9*[may fluoresce violet] | 393.6*[may fluoresce violet] | 9.3 | x | u | 94.5

Screening data from PubChem BioAssay.
